Reference: PubChem BioAssay (NCATS)
Results filed as inconclusive are left out. Activity calls are given as the source filed them. Unless noted, calls come from the whole dose curve; as a rule, active = well fitted curve in the direction sought with a large enough effect; inconclusive = small, poorly fitted or top-dose-only effect, or another doubt; inactive = no such curve, though single readings can be large; an effect the other way counts as inactive or inconclusive.

Assays:
[1] = qHTS to identify inhibitors of the type 1 interferon - major histocompatibility complex class I in skeletal muscle: primary screen against the NCATS Pharmaceutical Collection (AID 1347407);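 note: luminescence of HiBiT knocked into endogenous HLA-B as interferon-induced MHC class I level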
Summary of the method: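 HLA-B HiBiT myoblasts, dexamethasone-free growth medium + 4 ng/ml IFN-b; compounds pinned 1 h after seeding, […] from 46 uM; 24 h, 37 C, 5% CO2; lytic HiBiT detection, 10 min RT, luminescence.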

[2] = target: Protein phosphatase 1D (Homo sapiens) (UniProt O15297); test: RapidFire Mass Spectrometry qHTS Assay for Modulators of WT P53-Induced Phosphatase 1 (WIP1) (AID 1347424); note: series mostly up to about 63 µM
Summary of the method: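 RapidFire MS readout of dephosphorylated VEPPL-S-QETFS product, with 1 uM isotope-labelled peptide standard. Reaction: 10 nM WIP1, 2 uM phosphopeptide substrate, 5 min, room temperature, after 1 h compound preincubation; stopped with 0.5% formic acid.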

[3] = target: Protein phosphatase 1D (Homo sapiens) (UniProt O15297); test: Rhodamine-PBP qHTS Assay for Modulators of WT P53-Induced Phosphatase 1 (WIP1) (AID 1347425)
Summary of the method: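 5 nM WIP1 + 10 uM Rh-PBP, 50 mM Tris pH 7.5, 30 mM MgCl2, 1 mM TCEP, 0.1 mM EGTA, BSA; cpds pinned, 1 hr RT; + 10 uM phosphopeptide; fluorescence 1-min reads x 11 min; delta = f1 - f0.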

[4] = Primary qHTS for inhibitors of SARS-S pseudo-typed particle cell entry (AID 1479145; calls by dose curve; note: nearly all actives have a fitted effect of over 45% in size)
[5] = Primary qHTS for Huh7 cytotoxicity: counterscreen for inhibitors of MERS-S pseudotyped particle cell entry (AID 1479147; calls by dose curve)
[6] = Primary qHTS for inhibitors of MERS-S pseudo-typed particle cell entry (AID 1479149; calls by dose curve; note: nearly all actives have a fitted effect of over 60% in size)
[7] = Primary qHTS for Vero E6 cytotoxicity: counterscreen for inhibitors of SARS-S pseudo-typed particle cell entry (AID 1479150; calls by dose curve)
[8] = Primary qHTS for inhibitors of La Crosse Virus (LACV) - induced cell death in SH-SY5Y cells (AID 1508616);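 note: top concentration of the series differs between compounds; higher means more rescue of cells from virus-induced death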
Summary of the method: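 Cytopathicity rescue screen: compounds pinned onto SH-SY5Y cells, which are then infected with LACV (MOI 0.01) and held 6 days at 37C. Percent activity is scaled between infected DMSO control and uninfected DMSO control.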

[9] = target: Calcium and integrin-binding protein 1 (Homo sapiens) (UniProt Q99828); test: Primary qHTS for Identification of Calcium Integrin Binding Protein 1 (CIB1) Competitor (AID 1508620);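 note: GST tagged CIB1 binding a fluorescein labelled alphaIIb integrin peptide tracer; top concentration of the series differs between compounds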
Summary of the method: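 Fluorescence polarization competition: GST-tagged CIB1 (1 uM final) preincubated with compound 15 min at room temperature, then FITC-labelled alphaIIb peptide (100 nM final) added. After 15 min at room temperature, polarization read at Ex 480/Em 540.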

[10] = qHTS to identify inhibitors of the type 1 interferon - major histocompatibility complex class I in skeletal muscle: primary screen against the NCATS LOPAC collection (AID 1347405);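 note: human myoblasts with HiBiT tag on endogenous HLA-B stimulated by IFN-beta; lytic HiBiT luminescence reporting HLA-B protein level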
Summary of the method: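 HLA-B HiBiT myoblasts, IFN-b 4 ng/ml, dexamethasone-free medium; compounds 7-pt 1:4.3 titration, top 46 uM final; 24 h at 37 C; Nano-Glo HiBiT lytic reagent, 10 min RT, luminescence.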

[11] = qHTS for inhibitors of adenylyl cyclases using a fission yeast platform: a pilot screen against the NCATS LOPAC library (AID 1347410)
Summary of the method: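 Read-out: fbp1-GFP fluorescence by laser scanning cytometry (488 nm laser), a gain of signal when AC/cAMP-PKA signalling is inhibited. Strain CHP2027 expressing AC9, GNAS and PDE4D2; compounds at up to 57 µM; 18 h, 30C.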

[12] = qHTS to identify inhibitors of the type 1 interferon - major histocompatibility complex class I in skeletal muscle: primary screen against the NCATS Mechanism Interrogation Plate v5.0 (MIPE) Libary (AID 1347411); note: nearly all actives have a fitted effect of over 65% in size
Summary of the method: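 HLA-B HiBit myoblasts, dexamethasone-free medium + 4 ng/ml IFN-b, 24 h compound, 11-pt 1:3 from 46 uM final. Readout: Nano-Glo HiBiT lytic luminescence after 10 min lysis, RT.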

[13] = Validation qHTS assay for inhibitors of Activation Induced Cytidine Deaminase (AID): UDG Counterscreen signal (AID 1347427)
Summary of the method: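 Fluorescence at 560 nm excitation, 665 nm emission reports UDG signal after 250 mM NaOH (2x) addition and 30 min. Enzymes (AID 1 uM, UDG 2 U/mL, at 4/3x) preincubated 10 min with compound, then 4 h with 4x 250 nM DJC20/DJC23 substrate at room temperature.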

[14] = target: Single-stranded DNA cytosine deaminase (Homo sapiens) (UniProt Q9GZX7); test: Validation qHTS assay for inhibitors of Activation Induced Cytidine Deaminase (AID): AID signal (AID 1347429)
Summary of the method: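 AID+UDG coupled FRET deamination; cpds up to 114 uM final; DJC20/DJC23 substrate, 4 hr RT; NaOH stop, 30 min RT; read Ex 540/Em 590.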

[15] = target: Calcium and integrin-binding protein 1 (Homo sapiens) (UniProt Q99828); test: Validation qHTS for Identification of Calcium Integrin Binding protein 1 (CIB1) Competitor (AID 1508618)
Summary of the method: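 Displacement of FITC-alphaIIb peptide (100 nM) from CIB1-GST (1 uM) is monitored by polarization in quantitative HTS format; buffer carries 5 mM CaCl2 and 125 mM NaCl at pH 7.4, incubations are at room temperature.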

Measured: Potency

Sequence of Calcium and integrin-binding protein 1 (Homo sapiens) (Q99828 whole entry, looked up): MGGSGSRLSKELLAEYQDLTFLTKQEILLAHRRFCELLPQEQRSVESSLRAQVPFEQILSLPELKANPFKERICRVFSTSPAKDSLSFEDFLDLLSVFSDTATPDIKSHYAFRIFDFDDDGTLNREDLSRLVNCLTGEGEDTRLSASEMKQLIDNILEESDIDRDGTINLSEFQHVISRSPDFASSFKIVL
Sequence of Protein phosphatase 1D (Homo sapiens) (O15297 whole entry, looked up): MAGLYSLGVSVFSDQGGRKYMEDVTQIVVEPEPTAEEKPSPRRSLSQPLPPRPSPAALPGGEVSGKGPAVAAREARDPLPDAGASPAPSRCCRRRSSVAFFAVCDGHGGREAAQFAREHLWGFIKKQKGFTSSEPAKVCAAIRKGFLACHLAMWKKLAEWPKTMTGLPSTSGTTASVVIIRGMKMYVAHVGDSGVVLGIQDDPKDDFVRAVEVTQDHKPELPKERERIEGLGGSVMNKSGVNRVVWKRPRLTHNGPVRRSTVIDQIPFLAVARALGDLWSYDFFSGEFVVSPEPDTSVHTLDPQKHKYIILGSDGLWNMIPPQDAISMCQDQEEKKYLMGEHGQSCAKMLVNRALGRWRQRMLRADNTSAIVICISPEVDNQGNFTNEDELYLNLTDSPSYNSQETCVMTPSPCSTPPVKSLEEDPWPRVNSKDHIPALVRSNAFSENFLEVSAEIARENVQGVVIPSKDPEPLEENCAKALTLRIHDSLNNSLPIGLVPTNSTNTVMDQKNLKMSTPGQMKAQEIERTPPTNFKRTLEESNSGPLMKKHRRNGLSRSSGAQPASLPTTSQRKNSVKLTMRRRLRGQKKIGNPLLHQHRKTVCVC
Sequence of Single-stranded DNA cytosine deaminase (Homo sapiens) (Q9GZX7 whole entry, looked up): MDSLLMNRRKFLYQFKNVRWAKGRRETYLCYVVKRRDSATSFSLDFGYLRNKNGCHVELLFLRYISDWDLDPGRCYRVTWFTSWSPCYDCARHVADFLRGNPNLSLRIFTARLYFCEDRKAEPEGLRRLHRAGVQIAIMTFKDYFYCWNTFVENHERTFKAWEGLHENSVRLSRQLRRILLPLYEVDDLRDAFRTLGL

CCCCCCCCC(=O)NCc1ccc(O)c(OC)c1
not listed: [10] | [11] | [12] | [13] | [14] | [15]
inactive: all other assays above

CCCCC1C(=O)NC(=O)N(C2CCCCC2)C1=O (stereo not drawn)
not listed: [10] | [11] | [12] | [13] | [14] | [15]
inactive: all other assays above

COc1ccc(C(=O)N2CCCC2=O)cc1
inactive: all assays above

CCOC(=O)C1(c2ccccc2)CCN(CCc2ccc(N)cc2)CC1
not listed: [10] | [11] | [12] | [13] | [14] | [15]
inactive: all other assays above

C[C@]12CC[C@H]3[C@@H](CCC4=CC(=O)CC[C@@]43C)[C@@H]1CC[C@@H]2C(=O)O
inactive: [1] | [2] | [3] | [8] | [9]

C=CC[C@]1(O)CC[C@H]2[C@@H]3CCC4=CC(=O)CCC4=C3C=C[C@@]21C
inactive: [1] | [2] | [3] | [5] | [7] | [8] | [9]

COc1ccc2[nH]cc(CCN(C(C)C)C(C)C)c2c1
inactive: [1] | [2] | [3] | [8] | [9]

CCOC(=O)NC(O)C(Cl)(Cl)Cl (stereo not drawn)
inactive: [1] | [2] | [3] | [8] | [9]

CCC(=O)C(CCN(C)C)(c1ccccc1)c1ccccc1
inactive: [1] | [2] | [3] | [5] | [7] | [9]

COc1cc(N)c(Cl)cc1C(=O)NC1CN2CCC1CC2 (stereo not drawn)
inactive: [1] | [2] | [3] | [8] | [9]

CCN(CC)CCOC(=O)C(C)(c1ccccc1)c1ccccc1
inactive: [1] | [2] | [3] | [8] | [9]

CCOC(=O)c1ncn2c1CN(C)C(=O)c1c(I)cccc1-2
inactive: [1] | [2] | [3] | [5] | [7] | [9]

C[C@H]1CNCCc2ccc(Cl)cc21
inactive: [1] | [2] | [3] | [8] | [9]

CC(Cc1ccccc1)NCCCCl (stereo not drawn)
inactive: [1] | [2] | [3] | [5] | [6] | [7] | [8] | [9]

CC[C@H]1C[C@H]2[C@@H]3CCC4=CC(=O)CC[C@@H]4[C@H]3CC[C@]2(C)[C@H]1O
inactive: [1] | [2] | [3] | [5] | [7] | [8] | [9]

C=CCOC(Cn1ccnc1)c1ccc(Cl)cc1Cl (stereo not drawn)
inactive: [1] | [2] | [3] | [5] | [7] | [8] | [9]

O=C(CCCN1CCC(n2c(=O)[nH]c3ccccc32)CC1)c1ccc(F)cc1
inactive: [1] | [2] | [3] | [5] | [7]

OC(O)C(Cl)(Cl)Cl
inactive: [1] | [2] | [3] | [8] | [9]

COc1cc(CC(C)N)cc2c1OCO2 (stereo not drawn)
inactive: [1] | [2] | [3] | [8] | [9]

CN(C)CCc1c[nH]c2ccc(O)cc12
inactive: [1] | [2] | [3] | [8]

CCC(OC(C)=O)C(CC(C)NC)(c1ccccc1)c1ccccc1 (stereo not drawn)
inactive: [1] | [2] | [3] | [8] | [9]

CCN(CC)C(C)C(=O)c1ccccc1 (stereo not drawn)
inactive: [1] | [2] | [3] | [8]

C[C@@H]1CN(C2CCC(C#N)(c3ccc(F)cc3)CC2)CC[C@]1(C(=O)O)c1ccccc1 (stereo partly drawn)
inactive: [1] | [2] | [3] | [5] | [6] | [7] | [8] | [9]

CC(CC(C#N)(c1ccccc1)c1ccccc1)N(C)C (stereo not drawn)
inactive: [1] | [2] | [3] | [8] | [9]

C[C@H]1C(=O)O[C@@H]2CCN3CC=C(COC(=O)[C@](C)(O)[C@]1(C)O)[C@H]23
inactive: [1] | [2] | [3] | [8] | [9]

CCNc1nc(Cl)nc(NCC)n1
inactive: [1] | [2] | [3] | [8] | [9]

Clc1ccc(C(OCCN2CCCCC2)c2ccccc2)cc1 (stereo not drawn)
inactive: [1] | [2] | [3] | [5] | [7] | [9]

CCS(=O)(=O)C(C)(C)S(=O)(=O)CC
inactive: [1] | [2] | [3] | [8] | [9]

C1CN2CCC1CC2
inactive: [1] | [2] | [3] | [8] | [9]

CCN(CC)Cc1nccn1-c1ccc([N+](=O)[O-])cc1C(=O)c1ccccc1Cl
inactive: [1] | [2] | [3] | [5] | [6] | [7] | [8] | [9]

CCN(Cc1ccc(Cl)nc1)/C(=C/[N+](=O)[O-])NC
inactive: [1] | [2] | [3] | [8] | [9]

Clc1ccc(CO/N=C(\Cn2ccnc2)c2ccc(Cl)cc2Cl)c(Cl)c1
inactive: [1] | [2] | [3] | [5] | [7] | [8] | [9]

CC(C)C(Br)C(=O)NC(N)=O (stereo not drawn)
inactive: [1] | [2] | [3] | [5] | [6] | [7] | [9]

O=C(NC(=O)c1c(F)cccc1F)Nc1cc(Cl)c(OC(F)(F)C(F)C(F)(F)F)cc1Cl (stereo not drawn)
inactive: [1] | [2] | [3] | [5] | [7] | [9]
